The nature of experiment [1]: qHTS assay to identify small molecule antagonists of the glucocorticoid receptor (GR) signaling pathway - cell viability counter screen (AID 720693; note: nearly all actives have a fitted effect of over 55% in size). (qHTS replaces the single test concentration by a dilution series.)
Experiment [2] in a line: qHTS assay for identifying genotoxic compounds that show differential cytotoxicity against isogenic chicken DT40 cell lines with known DNA damage response pathways - wild type cell line (AID 743012). Note: nearly all actives have a fitted effect of over 60% in size. Note: potency is the fitted concentration of half-maximal effect. Put shortly: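 Quantitative HTS on parental DT40 cells: 40 h compound treatment at 37 C/5% CO2, with viability then determined by CellTiter-Glo luminescence. Values serve as the DNA repair-proficient reference for differential cytotoxicity.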

Experiment [3] can be described thus: qHTS assay for identifying genotoxic compounds that show differential cytotoxicity against isogenic chicken DT40 cell lines with known DNA damage response pathways - Rev3 mutant cell line (AID 743014). Note: nearly all actives have a fitted effect of over 55% in size. Note: potency is the fitted concentration of half-maximal effect.
A short description of experiment [4]: qHTS assay for identifying genotoxic compounds that show differential cytotoxicity against isogenic chicken DT40 cell lines with known DNA damage response pathways - Rad54/Ku70 mutant cell line (AID 743015). Note: nearly all actives have a fitted effect of over 60% in size.
Experiment [5] is described as follows: qHTS assay to identify small molecule antagonists of the androgen receptor (AR) signaling pathway - cell viability counter screen (AID 743033; note: nearly all actives have a fitted effect of over 45% in size).
A short description of experiment [6]: qHTS assay to identify small molecule antagonists of the thyroid receptor (TR) signaling pathway - cell viability counter screen (AID 743064). Note: nearly all actives have a fitted effect of over 50% in size. Put shortly:
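Viability of T3-stimulated (1 nM final) GH3.TRE-Luc cells is measured by CellTiter-Fluor fluorescence after 23.5 h compound exposure at 37 °C plus 30 min reagent incubation.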

The nature of experiment [7]: qHTS assay to identify small molecule antagonists of the thyroid receptor (TR) signaling pathway (AID 743065). Note: series mostly up to about 70 µM; nearly all actives have a fitted effect of over 55% in size. Put shortly: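 GH3.TRE-Luc rat pituitary cells (two TREs driving luciferase) were dosed with compound, then stimulated with 1 nM T3 (final) for 23.5 h at 37 C. ONE-Glo luminescence was the read-out, with CellTiter-Fluor fluorescence as the cytotoxicity counter-screen.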

The test system of experiment [8] is thyroid hormone receptor (rat, GH3 cells). Put plainly: qHTS assay to identify small molecule agonists of the thyroid receptor (TR) signaling pathway (AID 743066; calls by dose curve).
In experiment [9] the target is Estrogen receptor (Homo sapiens) (UniProt P03372). Put plainly: qHTS assay to identify small molecule antagonists of the estrogen receptor alpha (ER-alpha) signaling pathway (AID 743069; active = well fitted curve in the direction sought with a large enough effect in the signal ratio in the repeat runs, not every such curve was filed as active; the % refers to the signal ratio). In outline: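 Reporter cells (ER-alpha-bla, HEK293 background) are conditioned overnight in stripped-serum medium (2% charcoal-stripped FBS). Compound and 17beta-estradiol exposure runs 18 hr at 37C, 5% CO2.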
Chain of Estrogen receptor (Homo sapiens) (P03372 whole entry, looked up): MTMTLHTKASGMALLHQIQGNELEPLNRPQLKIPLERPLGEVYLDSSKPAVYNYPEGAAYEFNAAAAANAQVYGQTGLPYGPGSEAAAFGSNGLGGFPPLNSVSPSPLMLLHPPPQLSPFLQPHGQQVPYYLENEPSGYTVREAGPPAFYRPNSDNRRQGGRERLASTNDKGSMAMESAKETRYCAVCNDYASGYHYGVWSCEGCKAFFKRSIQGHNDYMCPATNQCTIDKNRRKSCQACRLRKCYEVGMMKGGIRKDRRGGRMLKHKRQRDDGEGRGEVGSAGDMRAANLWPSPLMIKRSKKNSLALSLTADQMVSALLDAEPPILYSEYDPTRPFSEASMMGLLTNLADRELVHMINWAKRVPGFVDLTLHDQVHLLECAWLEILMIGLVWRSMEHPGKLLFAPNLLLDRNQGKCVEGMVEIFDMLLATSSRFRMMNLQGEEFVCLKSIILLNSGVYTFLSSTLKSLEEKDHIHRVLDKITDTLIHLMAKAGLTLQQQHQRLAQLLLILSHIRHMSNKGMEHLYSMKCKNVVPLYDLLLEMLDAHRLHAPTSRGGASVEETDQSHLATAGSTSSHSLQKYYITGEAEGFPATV

Experiment [10] is described as follows: qHTS assay to identify small molecule antagonists of the estrogen receptor alpha (ER-alpha) signaling pathway - cell viability counter screen (AID 743074; calls by dose curve;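 note: HEK293 cells carrying ER-alpha-UAS-bla reporter stimulated with 17beta-estradiol; nearly all actives have a fitted effect of over 45% in size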).
Experiment [11] addresses Estrogen receptor (Homo sapiens) (UniProt P03372). Put plainly: qHTS assay to identify small molecule agonists of the estrogen receptor alpha (ER-alpha) signaling pathway (AID 743075; calls by dose curve;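 note: HEK293 GripTite cells with ER-alpha and UAS-driven beta-lactamase reporter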).
The target is the same in experiment [12]. Put plainly: qHTS assay to identify small molecule agonists of the estrogen receptor alpha (ER-alpha) signaling pathway using the BG1 cell line (AID 743079). Note: nearly all actives have a fitted effect of over 20% in size.
A short description of experiment [13]: qHTS assay to identify small molecule antagonists of the estrogen receptor alpha (ER-alpha) signaling pathway using the BG1 cell line (AID 743080; calls by dose curve;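 note: BG1 cells stimulated with 17beta-estradiol alongside compound; series mostly up to about 70 µM; nearly all actives have a fitted effect of over 25% in size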). Put shortly:
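BG1-Luc-4E2 cells (endogenous full-length ER-alpha, 4xERE luciferase) hormone-starved 5 days in charcoal-stripped FBS, plated 4,000/well for 24 h, then compound plus 17beta-estradiol for 21.5 h at 37 C; ONE-Glo luminescence read.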

Experiment [14] in a line: qHTS assay to identify small molecule antagonists of the estrogen receptor alpha (ER-alpha) signaling pathway using the BG1 cell line - cell viability counter screen (AID 743081).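 Note: compound given together with 17beta-estradiol as the ER stimulus; series mostly up to about 70 µM; nearly all actives have a fitted effect of over 45% in size.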
Another experiment concerns the target Aromatase (Homo sapiens) (UniProt P11511). Put plainly: qHTS assay to identify aromatase inhibitors (AID 743083). Note: series mostly up to about 70 µM; nearly all actives have a fitted effect of over 55% in size.
Experiment [15] concerns the target Androgen receptor (Homo sapiens) (UniProt P10275). Put plainly: qHTS assay to identify small molecule antagonists of the androgen receptor (AR) signaling pathway (AID 743035; active = well fitted inhibition curve with a large enough effect in the signal ratio in the repeat runs, not every such curve was filed as active; the % refers to the signal ratio). Put shortly:
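Cell line: GeneBLAzer AR-UAS-bla GripTite (HEK293). Stimulus: R1881 added after compound. Exposure: 16 h, 37C, 5% CO2. Readout: LiveBLAzer B/G FRET fluorescence after 2 h at room temperature.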

The target is the same in experiment [16]. Put plainly: qHTS assay to identify small molecule agonists of the androgen receptor (AR) signaling pathway (AID 743036; active = well fitted activation curve with a large enough effect in the signal ratio in the repeat runs, with a control signal flat, not every such curve was filed as active; the % refers to the signal ratio). In outline:
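Screening used 2,000 AR-bla HEK293 cells per well, treated 16 h at 37C with test compounds in DMSO alongside positive and DMSO-only controls; beta-lactamase activity was then read by LiveBLAzer B/G FRET fluorescence after 2 h at room temperature.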

Experiment [17] has the same target. Put plainly: qHTS assay to identify small molecule agonists of the androgen receptor (AR) signaling pathway using the MDA cell line (AID 743040; note: nearly all actives have a fitted effect of over 20% in size). Put shortly:
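Human breast carcinoma MDA-kb2 reporter cells (MMTV-luc, AR/GR elements) were treated for 16 h at 37C in 0% CO2 following a 5 h settling period. Signal was quantified by ONE-Glo luminescence.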

Experiment [18] is described as follows: qHTS assay to identify small molecule antagonists of the androgen receptor (AR) signaling pathway using the MDA cell line - cell viability counter screen (AID 743041; note: nearly all actives have a fitted effect of over 45% in size). Put shortly: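 Same-well cytotoxicity was assessed by CellTiter-Fluor in MDA-kb2 AR-luc cells after 16 h of compound treatment under R1881 agonism.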
For experiment [19], the target named is Androgen receptor (Homo sapiens) (UniProt P10275). Put plainly: qHTS assay to identify small molecule antagonists of the androgen receptor (AR) signaling pathway using the MDA cell line (AID 743042; note: nearly all actives have a fitted effect of over 55% in size). Put shortly: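 MDA-kb2 breast carcinoma cells carrying MMTV-luciferase (AR/GR responsive) were co-treated with compounds and the agonist R1881 for 16 h at 37C. Inhibition read as ONE-Glo luminescence; CellTiter-Fluor fluorescence measured in parallel for cytotoxicity.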
Chain of Androgen receptor (Homo sapiens) (P10275 whole entry, looked up): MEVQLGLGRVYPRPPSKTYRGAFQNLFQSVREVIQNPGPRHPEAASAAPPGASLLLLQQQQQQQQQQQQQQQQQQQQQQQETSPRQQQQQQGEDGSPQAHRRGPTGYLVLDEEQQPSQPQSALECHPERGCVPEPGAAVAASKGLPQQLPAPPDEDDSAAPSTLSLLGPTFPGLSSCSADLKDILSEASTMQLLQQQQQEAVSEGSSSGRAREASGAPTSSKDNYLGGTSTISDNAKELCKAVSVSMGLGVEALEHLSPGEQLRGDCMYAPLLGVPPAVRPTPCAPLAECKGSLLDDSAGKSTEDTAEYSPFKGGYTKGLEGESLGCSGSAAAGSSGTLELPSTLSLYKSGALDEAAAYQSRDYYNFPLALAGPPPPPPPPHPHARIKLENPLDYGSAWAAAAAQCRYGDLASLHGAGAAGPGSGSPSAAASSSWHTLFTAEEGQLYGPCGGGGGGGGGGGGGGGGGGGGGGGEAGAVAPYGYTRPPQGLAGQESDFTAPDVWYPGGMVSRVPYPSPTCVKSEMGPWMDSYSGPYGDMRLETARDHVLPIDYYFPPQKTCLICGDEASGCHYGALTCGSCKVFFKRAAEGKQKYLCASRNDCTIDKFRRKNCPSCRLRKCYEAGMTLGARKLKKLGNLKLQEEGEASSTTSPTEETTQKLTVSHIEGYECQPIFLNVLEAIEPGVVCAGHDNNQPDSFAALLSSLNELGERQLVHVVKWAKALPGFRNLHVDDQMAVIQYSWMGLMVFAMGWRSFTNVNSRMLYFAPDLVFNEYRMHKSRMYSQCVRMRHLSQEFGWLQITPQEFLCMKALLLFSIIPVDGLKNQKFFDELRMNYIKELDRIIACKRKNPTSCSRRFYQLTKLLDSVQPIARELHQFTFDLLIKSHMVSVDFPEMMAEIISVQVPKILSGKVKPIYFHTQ

Inconclusive results are not listed. Activity calls are given as the source filed them. Unless noted, calls come from the whole dose curve; as a rule, active = well fitted curve in the direction sought with a large enough effect in the repeat runs; inconclusive = weak or mixed curves; inactive = no such curve, though single readings can be large; an effect the other way counts as inactive or inconclusive.

Chain of Aromatase (Homo sapiens) (P11511 whole entry, looked up): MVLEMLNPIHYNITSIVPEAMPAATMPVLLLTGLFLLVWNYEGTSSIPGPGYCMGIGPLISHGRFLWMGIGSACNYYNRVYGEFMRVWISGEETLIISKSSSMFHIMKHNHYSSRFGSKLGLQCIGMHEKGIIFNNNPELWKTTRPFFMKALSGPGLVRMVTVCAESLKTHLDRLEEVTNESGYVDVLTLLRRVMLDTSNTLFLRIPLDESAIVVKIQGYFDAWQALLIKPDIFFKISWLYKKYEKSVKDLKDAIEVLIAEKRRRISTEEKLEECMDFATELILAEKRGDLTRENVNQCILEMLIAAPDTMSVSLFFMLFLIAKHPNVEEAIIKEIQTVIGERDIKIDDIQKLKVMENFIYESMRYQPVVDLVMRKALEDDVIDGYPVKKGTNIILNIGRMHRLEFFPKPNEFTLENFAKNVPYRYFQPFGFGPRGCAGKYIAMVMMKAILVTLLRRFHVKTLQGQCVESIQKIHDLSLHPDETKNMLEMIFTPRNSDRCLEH

For the molecule `CO[Si](CCCS)(OC)OC`, the Potency result in experiment [1], in experiment [2], in experiment [3], in experiment [4], in experiment [6] and in [7] was “inactive” in each case. The Potency result in experiment [8], in [9], in [10], in experiment [11] and in experiment [12] was “inactive” in each case. The molecule was called inactive (in experiment [5]; in experiment [13]; in [14]; with Aromatase (Homo sapiens)).

With `CCCCCCCCCCCCCCCCI`, the Potency entry in experiment [1], in [2], in [3], in experiment [15], in experiment [6] and in experiment [7] was “inactive” each time. For the same molecule, the Potency entry in experiment [8] and in [10] was “inactive” throughout. In addition, the call in [5], in experiment [16], in [17], in experiment [18], in experiment [19] and in experiment [14] was inactive. In addition, the call with Aromatase (Homo sapiens) was inactive.

With `CC(C)COC(=O)/C=C/c1ccccc1`, the Potency entry in [1], in experiment [2], in experiment [3], in experiment [7], in experiment [8] and in experiment [9] was “inactive” throughout. In addition, the Potency result in [10], in [11] and in experiment [12] was “inactive” each time. Also, the outcome in [5], in experiment [18], in experiment [13] and in experiment [14] was inactive.

With `Cc1ccccc1C`, the Potency entry in [1], in experiment [2], in experiment [3], in experiment [4], in experiment [9] and in experiment [10] was “inactive” in each case. The Potency entry in experiment [11] and in [12] was “inactive” throughout. For the same molecule, the molecule was called inactive (in experiment [5]; in experiment [18]; in experiment [13]; in experiment [14]; with Aromatase (Homo sapiens)).

As for `COc1cc(C=O)ccc1OC(=O)C(C)C`, the Potency result in experiment [1], in experiment [2], in [3], in [6], in experiment [7] and in [8] was “inactive” in each case. Moreover, the Potency entry in experiment [10] is “inactive”. For the same molecule, the molecule was called inactive (in experiment [5]; in experiment [18]; in [14]; with Aromatase (Homo sapiens)).

Consider `Cc1ncc([N+](=O)[O-])n1CC(O)CCl` (stereo not given), for which the Potency entry in [1], in [2], in experiment [3], in experiment [15], in experiment [7] and in [8] was “inactive” throughout. Besides, the Potency result in experiment [10] was “inactive”. The outcome (in experiment [5]; in experiment [17]; in [18]; in experiment [19]; in [14]; with Aromatase (Homo sapiens)) was inactive.

As for `Nc1cc(Cl)cc(S(=O)(=O)O)c1O`, the Potency result in [1], in experiment [2], in [3], in [6], in experiment [7] and in [8] was “inactive” throughout. In addition, the Potency entry in [9], in experiment [10], in experiment [11] and in experiment [12] was “inactive” in each case. The result (in experiment [5]; in experiment [18]; in [13]; in experiment [14]; with Aromatase (Homo sapiens)) was inactive.

Take `CC(=O)OC(C)(C)Cc1ccccc1`: the Potency entry in experiment [1], in experiment [2], in experiment [3], in [6], in experiment [7] and in [8] was “inactive” throughout. Moreover, the Potency result in experiment [10] is “inactive”. Moreover, the outcome in experiment [5], in experiment [18] and in [14] was inactive.

With `NS(=O)(=O)c1cc2c(cc1Cl)NC(CC1CCCC1)NS2(=O)=O` (stereo not given), the Potency entry in experiment [1], in experiment [2], in experiment [3], in experiment [7], in [8] and in [10] was “inactive” throughout. Besides, the molecule was classed as inactive (in experiment [5]; in experiment [18]; in [14]; with Aromatase (Homo sapiens)).

Regarding `C1=CCC(c2ccccc2)CC1` (stereo not given), the Potency entry in experiment [1], in experiment [7], in experiment [8] and in experiment [10] was “inactive” in each case. Besides, the Potency in experiment [2] is 61.1 µM (active); in experiment [3], 30.6 µM (active). Further, the outcome (in [5]; in experiment [18]; in experiment [14]; in the experiment with Aromatase (Homo sapiens)) was inactive.
